In PubChem BioAssay (NCATS):
Inconclusive results are not listed. Active and inactive are the calls of the source. Calls follow the shape of the dose curve; as a rule, active = well fitted curve in the direction sought with a large enough effect; inconclusive = small, poorly fitted or top-dose-only effect, or another doubt; inactive = no such curve, though single readings can be large; an effect the other way counts as inactive or inconclusive.

Assays:
[1] = system: Zika virus NS2B-NS3 protease (linked construct); test: Primary screen NINDS Rhodamine qHTS for Zika virus inhibitors (AID 1347160); also: nearly all actives have a fitted effect of over 55% in size
Summary of the method: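 Kinetic fluorescence (Ex 480 nm, Em 540 nm) over 15 min with 1.5 microM Rhodamine110 peptide and 25 nM linked protease.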

[2] = qHTS to identify inhibitors of the type 1 interferon - major histocompatibility complex class I in skeletal muscle: primary screen against the NCATS Mechanism Interrogation Plate v5.0 (MIPE) Libary (AID 1347411); also: nearly all actives have a fitted effect of over 65% in size
Summary of the method: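 Cells were genome-edited human myoblasts carrying a HiBit tag on endogenous HLA-B. They were treated with IFN-beta (4.0 ng/ml) and titrated compounds (top 46 uM) for 24 hrs before lytic HiBiT detection.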

[3] = Confirmatory screen NINDS Rhodamine qHTS for Zika virus inhibitors (AID 1347161);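 also: purified Zika NS2B-NS3 protease with linked NS2B cofactor domain and Rhodamine110 peptide substrate; series mostly up to about 110 µM; nearly all actives have a fitted effect of over 60% in size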
Summary of the method: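 Aprotinin served as in-plate control. Conditions: 25 nM linked NS2B-NS3, pH 8.0 Tris buffer, titrated compounds, 15 min preincubation and 15 min reaction with 1.5 microM Rhod110 substrate at room temperature.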

[4] = Vero cells viability qHTS for Zika virus inhibitors (AID 1347167)
Summary of the method: (§1)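 Compounds were tested in concentration series on cells grown in DMEM containing 4% FBS. After 24 to 48 hours, cellular ATP was measured by luminescence with CellTiter Glo.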

[5] = HepG2 cells viability qHTS for Zika virus inhibitors (AID 1347168)
Summary of the method: as §1

[6] = Tertiary RLuc qRT-PCR qHTS assay for Zika virus inhibitors (AID 1347169); also: top concentration of the series differs between compounds; nearly all actives have a fitted effect of over 55% in size
Summary of the method: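 Vero cells (1,000/well) infected with recombinant ZIKV-RLuc (Cambodian) at MOI 1-2 after compound addition, 48-72 hrs at 37 degrees C. Live-cell Renilla luciferase substrate added; luminescence read after 1-1.5 hrs.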

[7] = qHTS to identify inhibitors of the type 1 interferon - major histocompatibility complex class I in skeletal muscle: primary screen against the NCATS LOPAC collection (AID 1347405);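 also: lytic HiBiT luminescence reporting HLA-B protein level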
Summary of the method: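 Cells: C25cl48 human myoblasts, HiBiT-tagged HLA-B*08:01, stimulated with IFN-beta 4.0 ng/ml. Compounds are titrated 1:4.3 over 7 points from 46 uM final and incubated 24 hrs; endogenous MHC class I is quantified by HiBiT lytic luminescence.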

[8] = qHTS to identify inhibitors of the type 1 interferon - major histocompatibility complex class I in skeletal muscle: primary screen against the NCATS Pharmaceutical Collection (AID 1347407);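 also: luminescence of HiBiT knocked into endogenous HLA-B as interferon-induced MHC class I level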
Summary of the method: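 Immortalized human myoblasts (C25cl48) with HiBiT knocked into endogenous HLA-B*08:01 were stimulated with 4.0 ng/ml IFN-beta and treated with compounds ([…] top 46 uM) for 24 hrs at 37 C. HiBiT lytic luminescence read.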

[9] = qHTS for inhibitors of adenylyl cyclases using a fission yeast platform: a pilot screen against the NCATS LOPAC library (AID 1347410)
Summary of the method: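 S. pombe CHP2027 (AC9-GNAS-PDE4D2) carrying PKA-repressed fbp1-GFP, incubated 18 h at 30C in EMM with LOPAC compounds at up to 57 uM. GFP gain-of-signal read by laser scanning cytometry; DMSO negative control.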

[10] = target: Protein phosphatase 1D (Homo sapiens) (UniProt O15297); test: RapidFire Mass Spectrometry qHTS Assay for Modulators of WT P53-Induced Phosphatase 1 (WIP1) (AID 1347424);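 also: amount of dephosphorylated VEPPL-S-QETFS peptide product formed by WIP1; series mostly up to about 63 µM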
Sequence of Protein phosphatase 1D (Homo sapiens) (O15297 whole entry, looked up): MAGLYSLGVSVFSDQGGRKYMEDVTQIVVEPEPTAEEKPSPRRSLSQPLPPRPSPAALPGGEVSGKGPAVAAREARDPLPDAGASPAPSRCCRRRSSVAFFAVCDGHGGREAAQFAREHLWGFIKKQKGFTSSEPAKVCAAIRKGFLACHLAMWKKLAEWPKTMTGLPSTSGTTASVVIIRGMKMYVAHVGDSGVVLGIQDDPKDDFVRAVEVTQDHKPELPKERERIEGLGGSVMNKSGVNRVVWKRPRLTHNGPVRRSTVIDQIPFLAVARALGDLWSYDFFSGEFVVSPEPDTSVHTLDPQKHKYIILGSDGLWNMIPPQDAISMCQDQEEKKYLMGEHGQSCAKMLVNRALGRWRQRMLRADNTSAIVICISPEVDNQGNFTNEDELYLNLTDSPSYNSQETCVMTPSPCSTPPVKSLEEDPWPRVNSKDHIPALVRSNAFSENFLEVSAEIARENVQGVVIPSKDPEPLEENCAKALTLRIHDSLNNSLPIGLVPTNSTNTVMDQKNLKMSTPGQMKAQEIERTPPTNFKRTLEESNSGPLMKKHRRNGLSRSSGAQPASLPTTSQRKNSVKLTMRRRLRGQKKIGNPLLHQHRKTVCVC
Summary of the method: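 10 nM WIP1 + cpd, 1 h RT; + 2 uM VEPPL-pS-QETFS, 5 min RT; stop 0.5% formic acid; labelled product standard 1 uM; RapidFire MS. Buffer 50 mM Tris pH 7.5, 30 mM MgCl2, 1 mM TCEP.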

[11] = target: Protein phosphatase 1D (Homo sapiens) (UniProt O15297); test: Rhodamine-PBP qHTS Assay for Modulators of WT P53-Induced Phosphatase 1 (WIP1) (AID 1347425)
Summary of the method: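 5 nM WIP1 + 10 uM Rh-PBP, 50 mM Tris pH 7.5, 30 mM MgCl2, 1 mM TCEP, 0.1 mM EGTA, BSA; cpds pinned, 1 hr RT; + 10 uM phosphopeptide; fluorescence 1-min reads x 11 min; delta = f1 - f0.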

[12] = Validation qHTS assay for inhibitors of Activation Induced Cytidine Deaminase (AID): UDG Counterscreen signal (AID 1347427)
Summary of the method: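 Counterscreen read of UDG activity (2 U/mL, 4/3x) in the FRET deamination format with AID (1 uM, 4/3x), DJC20/DJC23 substrates (250 nM, 4x), 4 h at room temperature. NaOH stop, fluorescence at 560 ex/665 em.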

[13] = target: Single-stranded DNA cytosine deaminase (Homo sapiens) (UniProt Q9GZX7); test: Validation qHTS assay for inhibitors of Activation Induced Cytidine Deaminase (AID): AID signal (AID 1347429)
Sequence of Single-stranded DNA cytosine deaminase (Homo sapiens) (Q9GZX7 whole entry, looked up): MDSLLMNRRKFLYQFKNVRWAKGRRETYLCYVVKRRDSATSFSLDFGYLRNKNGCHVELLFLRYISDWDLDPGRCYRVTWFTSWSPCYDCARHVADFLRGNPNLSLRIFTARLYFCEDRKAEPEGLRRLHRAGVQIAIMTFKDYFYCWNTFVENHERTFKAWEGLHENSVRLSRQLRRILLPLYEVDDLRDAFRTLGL
Summary of the method: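 In this coupled qHTS, AID deaminates a FRET-labelled ssDNA substrate in the presence of UDG over 4 hr at room temperature. Compounds span up to 114 uM final.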

[14] = Primary qHTS for inhibitors of La Crosse Virus (LACV) - induced cell death in SH-SY5Y cells (AID 1508616);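 also: top concentration of the series differs between compounds; higher means more rescue of cells from virus-induced death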
Summary of the method: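 Readout was luminescence from ATPLite 1step added after a 6-day LACV infection (0.01 MOI) of SH-SY5Y cells that had received pin-transferred compound 24 hr after seeding.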

[15] = target: Calcium and integrin-binding protein 1 (Homo sapiens) (UniProt Q99828); test: Validation qHTS for Identification of Calcium Integrin Binding protein 1 (CIB1) Competitor (AID 1508618)
Sequence of Calcium and integrin-binding protein 1 (Homo sapiens) (Q99828 whole entry, looked up): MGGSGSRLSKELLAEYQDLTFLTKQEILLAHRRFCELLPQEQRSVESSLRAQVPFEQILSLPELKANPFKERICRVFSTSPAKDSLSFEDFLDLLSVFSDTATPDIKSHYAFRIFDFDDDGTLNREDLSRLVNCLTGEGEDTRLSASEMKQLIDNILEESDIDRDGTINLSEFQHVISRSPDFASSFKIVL
Summary of the method: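 Displacement of FITC-alphaIIb peptide (100 nM) from CIB1-GST (1 uM) is monitored by polarization in quantitative HTS format; buffer carries 5 mM CaCl2 and 125 mM NaCl at pH 7.4, incubations are at room temperature.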

[16] = target: Lysine-specific demethylase 5B (Homo sapiens) (UniProt Q9UGL1); test: Optimization screen for KDM5B Histone Demethylases FDH coupled qHTS against the LOPAC library (AID 1347166)
Sequence of Lysine-specific demethylase 5B (Homo sapiens) (Q9UGL1 whole entry, looked up): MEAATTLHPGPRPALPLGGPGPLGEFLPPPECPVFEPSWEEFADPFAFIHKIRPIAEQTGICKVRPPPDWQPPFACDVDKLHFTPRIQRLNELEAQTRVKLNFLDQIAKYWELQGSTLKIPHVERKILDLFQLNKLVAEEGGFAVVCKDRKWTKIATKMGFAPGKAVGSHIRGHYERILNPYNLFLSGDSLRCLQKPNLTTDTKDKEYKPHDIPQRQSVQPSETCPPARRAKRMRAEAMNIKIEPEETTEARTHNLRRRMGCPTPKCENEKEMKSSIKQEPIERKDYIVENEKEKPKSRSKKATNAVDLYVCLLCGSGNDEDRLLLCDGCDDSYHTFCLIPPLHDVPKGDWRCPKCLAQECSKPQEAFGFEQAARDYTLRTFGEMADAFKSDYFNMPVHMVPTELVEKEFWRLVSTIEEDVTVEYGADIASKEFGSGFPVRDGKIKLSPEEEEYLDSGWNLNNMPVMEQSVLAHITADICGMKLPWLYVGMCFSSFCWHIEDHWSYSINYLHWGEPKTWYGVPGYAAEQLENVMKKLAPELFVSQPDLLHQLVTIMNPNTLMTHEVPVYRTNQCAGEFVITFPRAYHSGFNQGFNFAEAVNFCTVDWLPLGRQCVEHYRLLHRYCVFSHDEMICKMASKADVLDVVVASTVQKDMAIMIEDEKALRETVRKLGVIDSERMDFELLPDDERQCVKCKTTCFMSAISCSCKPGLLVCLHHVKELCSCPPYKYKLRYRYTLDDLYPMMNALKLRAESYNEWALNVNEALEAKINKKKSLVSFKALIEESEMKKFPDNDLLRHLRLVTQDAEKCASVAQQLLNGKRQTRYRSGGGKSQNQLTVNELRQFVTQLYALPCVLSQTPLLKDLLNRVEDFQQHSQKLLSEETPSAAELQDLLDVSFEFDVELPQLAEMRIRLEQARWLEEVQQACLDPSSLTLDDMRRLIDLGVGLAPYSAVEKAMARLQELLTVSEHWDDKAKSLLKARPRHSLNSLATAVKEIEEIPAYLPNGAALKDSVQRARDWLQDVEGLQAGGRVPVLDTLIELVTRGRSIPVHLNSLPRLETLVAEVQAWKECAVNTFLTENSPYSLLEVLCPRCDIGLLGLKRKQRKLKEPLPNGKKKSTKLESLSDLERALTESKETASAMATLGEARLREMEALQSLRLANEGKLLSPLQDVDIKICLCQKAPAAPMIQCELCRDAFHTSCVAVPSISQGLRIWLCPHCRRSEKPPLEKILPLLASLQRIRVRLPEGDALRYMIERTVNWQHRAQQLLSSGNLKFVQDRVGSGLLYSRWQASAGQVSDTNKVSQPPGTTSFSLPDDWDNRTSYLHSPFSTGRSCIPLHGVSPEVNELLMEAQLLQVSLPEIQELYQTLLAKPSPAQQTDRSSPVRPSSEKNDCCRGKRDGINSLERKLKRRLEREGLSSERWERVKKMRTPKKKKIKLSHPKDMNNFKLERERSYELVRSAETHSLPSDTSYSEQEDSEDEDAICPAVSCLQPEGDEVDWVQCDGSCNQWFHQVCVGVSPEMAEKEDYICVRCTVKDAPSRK
Summary of the method: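 KDM5BDeltaAP (200nM final) preincubated 10 min with compound, then 12.5uM H3K4Me3, 25uM a-ketoglutarate, ascorbate, Fe(II), NAD+ and FDH added; 50mM HEPES pH 7.5, 0.01% Tween-20. NADH fluorescence (340/450 nm) change over 30 min, room temperature.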

[17] = target: Calcium and integrin-binding protein 1 (Homo sapiens) (UniProt Q99828); test: Confirmatory qHTS for Identification of Calcium Integrin Binding Protein 1 (CIB1) Competitor (AID 1508617); also: nearly all actives have a fitted effect of over 65% in size
Summary of the method: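 Confirmatory qHTS measures displacement of a FITC-alphaIIb peptide (100 nM) from CIB1-GST (1 uM) by fluorescence polarization. Calcium-containing HEPES buffer, pH 7.4; two 15 min room-temperature incubations.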

Measured: Potency

CC1(C)CNc2cc(NC(=O)c3cccnc3NCc3ccncc3)ccc21
inactive: [1] | [2]

Cc1[nH]c(=O)c(C#N)cc1-c1ccncc1
inactive: [3] | [4] | [5] | [6] | [7] | [8] | [9] | [2] | [10] | [11] | [12] | [13] | [14] | [15]

O=C1CCC(N2C(=O)c3ccccc3C2=O)C(=O)N1 (configuration not stated)
inactive: [16] | [7] | [8] | [9] | [2] | [10] | [11] | [12] | [13] | [14] | [15]

CCOC(=O)C1=C[C@]2(CC)CCCN3CCc4c(n1c1ccccc41)[C@@H]32
inactive: [16] | [7] | [8] | [9] | [10] | [11] | [12] | [13] | [14] | [15]

O=c1[nH]cnc2[nH]ncc12
inactive: [16] | [7] | [8] | [9] | [2] | [10] | [11] | [12] | [13] | [14] | [15]

Oc1ccc(C2CNCCc3c2cc(O)c(O)c3Cl)cc1 (configuration not stated)
inactive: [7] | [8] | [9] | [2] | [10] | [11] | [12] | [13] | [14] | [15]

Cc1cnc(NC(=O)C2=C(O)c3ccccc3S(=O)(=O)N2C)s1
inactive: [16] | [9] | [10] | [11] | [14]

CC(C)C[C@H](NC(=O)[C@@H](O)[C@H](N)Cc1ccccc1)C(=O)O
inactive: [16] | [7] | [9] | [2] | [12] | [13] | [14] | [15]

C1COC(NC(C2CC2)C2CC2)=N1
inactive: [16] | [7] | [9] | [2] | [10] | [12] | [13] | [14] | [15]

Nc1ccc(S(=O)(=O)Nc2ccnn2-c2ccccc2)cc1
inactive: [16] | [7] | [8] | [9] | [10] | [11] | [12] | [13] | [14] | [15]

Clc1cccc(Cl)c1NC1=NCCN1
inactive: [16] | [7] | [8] | [9] | [10] | [11] | [12] | [13] | [14] | [15]

O=C(O)CCc1ccc(NCc2cccc(Oc3ccccc3)c2)cc1
inactive: [7] | [9] | [2] | [15]

Cc1cn[nH]c1
inactive: [16] | [7] | [8] | [9] | [2] | [10] | [11] | [12] | [13] | [14] | [15]

NC[C@H](O)c1ccc(O)c(O)c1
inactive: [7] | [8] | [9] | [11] | [12] | [13] | [14] | [17] | [15]

COc1ccc(-c2ccc3c(N4CCOCC4)nc(N4C[C@@H](C)O[C@@H](C)C4)nc3n2)cc1CO
inactive: [4] | [5]

CCC(C)(C)C(=O)O[C@H]1C[C@@H](C)C=C2C=C[C@H](C)[C@H](CC[C@@H]3C[C@@H](O)CC(=O)O3)[C@H]21
inactive: [8] | [2] | [10] | [11]

Cc1ccccc1C(OCCN(C)C)c1ccccc1 (configuration not stated)
inactive: [16] | [7] | [8] | [9] | [10] | [11] | [12] | [13] | [14] | [15]

c1ccc([C@H]2CN3CCSC3=N2)cc1
inactive: [16] | [7] | [8] | [9] | [2] | [10] | [11] | [12] | [13] | [14] | [15]

Nc1nc2c(ncn2COCCO)c(=O)[nH]1
inactive: [16] | [9] | [10] | [11] | [14] | [15]

CCOC(=O)N1CCC(=C2c3ccc(Cl)cc3CCc3cccnc32)CC1
inactive: [16] | [7] | [9] | [10] | [11] | [12] | [13] | [14] | [15]

Nc1nc2ccc(OC(F)(F)F)cc2s1
inactive: [16] | [7] | [8] | [9] | [2] | [10] | [11] | [12] | [13] | [14] | [15]
